This is an account of results in PubChem BioAssay (Tox21).

Structures are written as SMILES. Values joined by “and” are separate entries in the source; they are usually repeats but may differ in a detail not shown here. Equal entries are not always repeated. Inconclusive results are not listed. Where a structure was tested more than once in an assay, its records may differ in their call. Active and inactive are the calls of the source. Unless noted, the call rests on the fitted dose curve; in most records, active means well fitted curve in the direction sought with a large enough effect in the repeat runs; inconclusive means weak or mixed curves; inactive means no such curve, though single readings can be large; an effect the other way counts as inactive or inconclusive.

The nature of test [1]: qHTS assay to identify small molecule agonists of the peroxisome proliferator-activated receptor delta (PPARd) signaling pathway - cell viability counter screen (AID 743211). Further: nearly all actives have a fitted effect of over 55% in size. Further: potency means the concentration at half of the fitted maximal effect. In outline: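 Viability was measured as CellTiter-Glo luminescence (30 min, room temperature) in the same wells as the beta-lactamase readout. GeneBLAzer PPARd UAS-bla HEK293H cells received compound after 5 h plating and were incubated 17 h at 37 C.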
(In qHTS, concentration-response curves come from the screen itself.)

The target of test [2] is Peroxisome proliferator-activated receptor delta (Homo sapiens) (UniProt Q03181). In words: qHTS assay to identify small molecule agonists of the peroxisome proliferator-activated receptor delta (PPARd) signaling pathway (AID 743212; calls by dose curve; further: potency means the concentration at half of the fitted maximal effect). In outline:
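Tox21 library screened in GeneBLAzer PPARd UAS-bla HEK293H cells. After compound treatment at 37 C, a FRET-based beta-lactamase substrate was applied for 2 h and fluorescence recorded.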

Test [3] is described as follows: qHTS assay to identify small molecule antagonists of the peroxisome proliferator-activated receptor delta (PPARd) signaling pathway - cell viability counter screen (AID 743213). Further: nearly all actives have a fitted effect of over 50% in size. Further: potency means the concentration at half of the fitted maximal effect. In outline:
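HEK293H cells with the PPARd UAS-bla reporter, co-treated 17 h at 37 C with compounds and L165041 (300 nM final), were lysed with CellTiter-Glo. Luminescence indicated viable cell content.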

The target in test [4] is Peroxisome proliferator-activated receptor delta (Homo sapiens) (UniProt Q03181). The experiment in a line: qHTS assay to identify small molecule antagonists of the peroxisome proliferator-activated receptor delta (PPARd) signaling pathway (AID 743215; active means well fitted inhibition curve with a large enough effect in the signal ratio in the repeat runs, not every such curve was filed as active; the % refers to the signal ratio;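 further: cells stimulated with agonist L165041 at 300 nM final during compound exposure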; further: potency means the concentration at half of the fitted maximal effect). In outline: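 Screen format: qHTS, antagonist mode. HEK293H PPARd-bla cells received compound and 300 nM L165041 (final), 17 h, 37 C. Beta-lactamase detected via FRET substrate fluorescence, 2 h, room temperature.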

The nature of test [5]: qHTS assay to identify small molecule agonists of the farnesoid-X-receptor (FXR) signaling pathway - cell viability counter screen (AID 743218). Further: nearly all actives have a fitted effect of over 45% in size. Further: potency means the concentration at half of the fitted maximal effect. In outline: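 Same-well cytotoxicity check on FXR-UAS-bla HEK 293T cells: 5 h attachment, 16 h compound at 37 C, CellTiter-Glo luminescence read at room temperature after 30 min.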
Test [6] in a line: qHTS assay to identify small molecule antagonists of the farnesoid-X-receptor (FXR) signaling pathway - cell viability counter screen (AID 743221; active means well fitted cell-killing curve with a large enough effect in the repeat runs, not every such curve was filed as active; further: nearly all actives have a fitted effect of over 50% in size; further: potency means the concentration at half of the fitted maximal effect). In outline:
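Cytotoxicity counter screen run in the FXR-bla reporter wells: HEK 293T cells exposed to compound with 50 uM (final) chenodeoxycholic acid for 16 h, 37 C, then viability measured by CellTiter-Glo luminescence after 30 min, room temperature.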

In test [7] the target is Vitamin D3 receptor (Homo sapiens) (UniProt P11473). The experiment in a line: qHTS assay to identify small molecule agonists of the vitamin D receptor (VDR) signaling pathway (AID 743222; calls by dose curve; further: potency means the concentration at half of the fitted maximal effect). Put shortly:
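Using LiveBLAzer B/G FRET detection, agonism was scored in VDR-bla cells exposed overnight (16 h, 37C) to DMSO-dissolved compounds; substrate incubation was 2 h at room temperature.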

The target is the same in test [8]. The experiment in a line: qHTS assay to identify small molecule antagonists of the vitamin D receptor (VDR) signaling pathway (AID 743223; active means well fitted inhibition curve with a large enough effect in the signal ratio in the repeat runs, not every such curve was filed as active; the % refers to the signal ratio; further: potency means the concentration at half of the fitted maximal effect). Put shortly:
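Antagonist mode: compound added to VDR-bla cells alongside agonist 1alpha,25-dihydroxyvitamin D3 (3 nM final), incubation 16 h at 37C. Read-out is LiveBLAzer FRET fluorescence, 2 h at room temperature.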

The target in test [9] is Bile acid receptor (Homo sapiens) (UniProt Q96RI1). The experiment in a line: qHTS assay to identify small molecule antagonists of the farnesoid-X-receptor (FXR) signaling pathway (AID 743217; active means well fitted inhibition curve with a large enough effect in the signal ratio in the repeat runs, not every such curve was filed as active; the % refers to the signal ratio; further: potency means the concentration at half of the fitted maximal effect). Put shortly:
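Quantitative HTS, beta-lactamase reporter format: FXR-UAS-bla HEK 293T cells co-treated 16 h at 37 °C with compounds and 50 uM final chenodeoxycholic acid, then read by B/G FRET fluorescence.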

The target is the same in test [10]. The experiment in a line: qHTS assay to identify small molecule agonists of the farnesoid-X-receptor (FXR) signaling pathway (AID 743220; active means well fitted activation curve with a large enough effect in the signal ratio in the repeat runs, not every such curve was filed as active; the % refers to the signal ratio). In outline: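 FXR-UAS-bla HEK 293T cells carrying a UAS-driven beta-lactamase reporter were plated for 5 h at 37C/5% CO2, then exposed to DMSO-dissolved Tox21 10K compounds for 16 h at 37C. A LiveBLAzer B/G FRET substrate was loaded for 2 h at room temperature before fluorescence reading.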

Peroxisome proliferator-activated receptor delta (Homo sapiens), sequence (Q03181 whole entry, looked up): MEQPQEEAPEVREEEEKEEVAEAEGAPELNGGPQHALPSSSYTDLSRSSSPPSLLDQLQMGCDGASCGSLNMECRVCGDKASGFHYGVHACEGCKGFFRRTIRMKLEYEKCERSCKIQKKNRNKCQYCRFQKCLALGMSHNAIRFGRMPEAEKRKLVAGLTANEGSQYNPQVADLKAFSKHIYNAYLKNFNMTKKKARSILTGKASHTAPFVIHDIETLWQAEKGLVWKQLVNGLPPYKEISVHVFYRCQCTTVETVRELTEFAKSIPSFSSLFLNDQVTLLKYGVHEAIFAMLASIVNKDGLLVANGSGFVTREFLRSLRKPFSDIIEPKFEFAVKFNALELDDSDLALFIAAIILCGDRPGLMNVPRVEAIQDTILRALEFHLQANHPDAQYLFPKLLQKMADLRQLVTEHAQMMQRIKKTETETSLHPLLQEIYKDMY
Vitamin D3 receptor (Homo sapiens), sequence (P11473 whole entry, looked up): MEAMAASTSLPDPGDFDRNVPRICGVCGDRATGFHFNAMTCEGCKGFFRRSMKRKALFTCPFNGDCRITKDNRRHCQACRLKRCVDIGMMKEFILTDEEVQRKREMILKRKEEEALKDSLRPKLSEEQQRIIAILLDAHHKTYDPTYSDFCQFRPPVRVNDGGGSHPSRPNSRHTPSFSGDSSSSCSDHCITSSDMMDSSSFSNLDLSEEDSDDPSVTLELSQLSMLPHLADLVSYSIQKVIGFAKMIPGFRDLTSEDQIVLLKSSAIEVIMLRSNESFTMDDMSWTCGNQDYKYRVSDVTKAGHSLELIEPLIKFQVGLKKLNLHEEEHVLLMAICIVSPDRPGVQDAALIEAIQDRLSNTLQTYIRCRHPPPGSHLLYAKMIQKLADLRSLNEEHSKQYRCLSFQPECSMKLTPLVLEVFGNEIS
Bile acid receptor (Homo sapiens), sequence (Q96RI1 whole entry, looked up): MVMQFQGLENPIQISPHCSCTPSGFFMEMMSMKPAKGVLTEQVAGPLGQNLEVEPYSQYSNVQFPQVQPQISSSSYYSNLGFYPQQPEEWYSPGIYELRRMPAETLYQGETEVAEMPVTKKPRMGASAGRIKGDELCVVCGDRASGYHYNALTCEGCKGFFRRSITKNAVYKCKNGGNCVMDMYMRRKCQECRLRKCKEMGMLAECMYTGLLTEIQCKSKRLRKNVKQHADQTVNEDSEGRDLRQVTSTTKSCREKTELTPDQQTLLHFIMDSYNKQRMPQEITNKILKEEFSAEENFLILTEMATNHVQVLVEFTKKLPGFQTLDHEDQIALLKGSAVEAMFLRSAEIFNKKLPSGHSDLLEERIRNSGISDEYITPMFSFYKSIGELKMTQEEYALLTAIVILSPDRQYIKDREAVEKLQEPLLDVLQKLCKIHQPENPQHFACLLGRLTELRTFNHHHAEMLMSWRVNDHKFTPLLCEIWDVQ

For `C=C(C)C(=O)O`, the Potency result in [1], in test [2], in test [3], in test [4], in [5] and in [6] was “inactive” in each case. Further, the Potency result in [7] and in [8] was “inactive” each time.
On to `O=C(O)c1cn(-c2ccc(F)cc2)c2cc(N3CCNCC3)c(F)cc2c1=O`, for which the Potency entry in test [1], in test [2], in [3], in test [4], in test [5] and in [6] was “inactive” in each case.
Consider `CC[C@@H](N)CO`, for which the Potency result in test [1], in test [2], in test [3], in test [4], in test [5] and in test [6] was “inactive” each time. The Potency entry in test [7] and in test [8] was “inactive” each time.
Take `COC(=O)/C=C/c1ccccc1`: the Potency entry in [1], in [2], in test [3], in test [4], in test [5] and in [6] was “inactive” throughout. Further, the Potency entry in test [7] and in test [8] was “inactive” each time.
In the case of `Clc1ccc2c(c1)C(N1CCNCC1)=Nc1ccccc1O2`, the Potency in [1] is 27.5 µM (active) and 26.6 µM (active); in test [3], 2.19 µM (active) and inactive; in test [5], 38.9 µM (active). For the same compound, the Potency result in [2], in [4] and in [6] was “inactive” in each case.
With `CCCCCCC(O)CCCCCCCCCCC(=O)O` (stereo not drawn), the Potency is 19.6 µM (active) and 19.5 µM (active) in test [1]; 21.9 µM (active) in test [2]; “inactive and 34.7 µM (active)” in test [9]. Also, the Potency entry in [4] and in [5] was “inactive” throughout.
Regarding `O=C(O)CP(=O)(O)O`, the Potency entry in test [1], in [2], in test [5], in [6] and in [8] was “inactive” each time.
`Cc1c(O)cccc1C(=O)N[C@@H](CSc1ccccc1)[C@H](O)CN1C[C@H]2CCCC[C@H]2C[C@H]1C(=O)NC(C)(C)C`: the Potency in test [1] was 7.56 µM (active) and 18.8 µM (active); in [3] it was 15.1 µM (active) and 23.7 µM (active); in test [5], 6.74 µM (active) and 26.6 µM (active); in test [6] it was 19 µM (active) and 26.6 µM (active). In addition, the Potency result in [10] was “inactive”.
Consider `NCCCCCC(=O)O`, for which the Potency entry in [1], in test [3], in test [9], in test [5], in test [10] and in [6] was “inactive” throughout. Moreover, the Potency result in test [7] was “inactive”.
As to `CC[C@H]1CN2CCc3cc(OC)c(OC)cc3[C@@H]2C[C@@H]1C[C@H]1NCCc2cc(OC)c(OC)cc21`, the Potency is 43.8 µM (active) in test [1]; 0.438 µM (active) in test [4]; 27.6 µM (active) and inactive in [5]; 0.492 µM (active) in [8]. For the same compound, the Potency entry in test [2], in test [6] and in test [7] was “inactive” in each case.
For the compound `CCCCC(CC)COC(=O)CC(C(=O)OCC(CC)CCCC)S(=O)(=O)O` (stereo not drawn), the Potency in [1] was 37.4 µM (active) and 24.5 µM (active); in test [3], 15.5 µM (active); in test [5] it was 52.9 µM (active) and 43.6 µM (active); in [6], 43.6 µM (active). Further, the Potency result in test [4], in test [7] and in test [8] was “inactive” in each case.
Consider `O=C(OCc1ccccc1)c1ccc(O)cc1`, for which the Potency result in test [1], in test [3], in [9], in test [5], in test [10] and in test [6] was “inactive” throughout.
Take `O=C1CC2(CCCC2)CC(=O)N1CCCCN1CCN(c2ncccn2)CC1`: the Potency entry in test [1], in test [3], in test [9], in [10], in [6] and in test [7] was “inactive” throughout. Further, in test [5], the Potency is 24.5 µM (active) and inactive.
For the compound `COc1cc(C(=S)N2CCOCC2)ccc1O`, the Potency result in test [1], in test [2], in test [4] and in [6] was “inactive” each time.
As for `Nc1cc(S(=O)(=O)O)cc2cc(S(=O)(=O)O)cc(O)c12`, the Potency result in test [1], in test [3], in test [9], in test [5], in test [10] and in test [6] was “inactive” throughout. In test [8], the Potency result was “inactive”. For the same compound, the Potency in [7] is 24.4 µM (active).
Consider `O=c1n(CC2CO2)c(=O)n(CC2CO2)c(=O)n1CC1CO1` (stereo not drawn), for which the Potency entry in test [1], in [2], in test [3], in test [6] and in test [7] was “inactive” throughout.
In the case of `CCN(CC)CCOc1ccc(/C(=C(\Cl)c2ccccc2)c2ccccc2)cc1`, the Potency in test [1] is 35.4 µM (active) and 29.8 µM (active); in test [3], 39.7 µM (active); in test [5] it was 35.4 µM (active) and 26.6 µM (active); in [8] it was 31.6 µM (active). Further, the Potency entry in [9], in test [10] and in test [7] was “inactive” throughout.
With `CCC(C)(Oc1ccc(C2(c3ccc(OC(C)(CC)C(=O)O)cc3)CCCCC2)cc1)C(=O)O` (stereo not drawn), the Potency result in test [1], in [3], in test [9], in test [5], in test [10] and in [6] was “inactive” in each case.
As to `CC1=C(C=O)C(C)(C)CC=C1`, the Potency entry in test [1], in [2], in test [3], in test [5], in test [6] and in [7] was “inactive” each time.
Regarding `c1ccc2cc3c(ccc4ccccc43)cc2c1`, the Potency result in test [1], in test [3], in test [9], in test [5], in test [10] and in test [6] was “inactive” each time. Also, the Potency entry in test [7] and in [8] was “inactive” each time.
Take `CCCCCCCCCCCC[N+](C)(C)C`: the Potency is 54.9 µM (active) and 49 µM (active) in test [1]; 54.9 µM (active) and 15.5 µM (active) in test [3]. Moreover, the Potency result in [9], in test [5], in [10] and in [6] was “inactive” throughout.
In the case of `Nc1nc2ccccc2[nH]1`, the Potency entry in test [1], in test [3], in test [9], in test [5], in [10] and in test [6] was “inactive” each time. For the same compound, the Potency result in test [7] and in test [8] was “inactive” in each case.
`CC1=CC(=O)c2ccccc2C1=O`: the Potency in test [1] is 19.5 µM (active) and 26.6 µM (active); in [3], 19.5 µM (active); in test [4], 33.5 µM (active); in test [5], 24.5 µM (active).
Consider `O=S(=O)(O)c1ccc2nc(-c3ccccc3)[nH]c2c1`, for which the Potency in test [1] was 8.29 µM (active); in test [6], 7.39 µM (active). Besides, the Potency result in test [2], in test [4], in test [9], in [5] and in test [10] was “inactive” throughout.
With `Cc1cccc([N+](=O)[O-])c1C(=O)O`, the Potency entry in test [1], in test [2], in test [4], in [9], in [5] and in test [10] was “inactive” each time. Besides, the Potency result in test [6] and in test [7] was “inactive” each time.
On to `CC(=O)CC(C)=O`, for which the Potency entry in test [1], in [2], in test [3], in [5] and in test [6] was “inactive” each time.
As for `CN(C)c1ccc2nc3ccc(=[N+](C)C)cc-3sc2c1`, the Potency in [1] is 9.39 µM (active) and 49 µM (active); in test [3] it was 49 µM (active) and inactive; in test [9], 8.37 µM (active) and 21.9 µM (active) and 8.41 µM (active); in test [6] it was 21 µM (active) and 49 µM (active). Also, the Potency result in [5] and in test [10] was “inactive” throughout.
As for `Cc1cc(OCCOCC[N+](C)(C)Cc2ccccc2)ccc1C(C)(C)CC(C)(C)C`, the Potency in [1] was 21.7 µM (active) and 11.9 µM (active); in test [3], 19.4 µM (active); in test [9] it was 54.6 µM (active); in [5] it was 17.3 µM (active) and 18.8 µM (active); in [6] it was 54.6 µM (active) and 29.8 µM (active). Moreover, the Potency entry in test [10] is “inactive”.
As for `c1ccc2c(c1)-c1cccc3c1c-2cc1ccccc13`, the Potency entry in [1], in test [3], in [4], in [5] and in [6] was “inactive” each time.
Regarding `O=Nc1ccc(Nc2ccccc2)cc1`, the Potency in test [1] is 43.9 µM (active) and 38.9 µM (active); in test [3], 49 µM (active); in test [4], 30.9 µM (active); in test [5], 55.3 µM (active) and 54.9 µM (active); in [6], 39.1 µM (active). Further, the Potency result in test [7] is “inactive”.
With `CC(=O)OCC1=C(C(=O)O)N2C(=O)[C@@H](NC(=O)Cc3cccs3)[C@H]2SC1`, the Potency entry in [1], in [3], in [9], in test [5], in [10] and in test [6] was “inactive” throughout. The Potency result in test [7] and in test [8] was “inactive” throughout.
